Test results published in PubChem BioAssay AID1775 (NMMLSC, 2009).
Out of some 220,000 compounds screened, about 820 (0.37%) were called active. No stated cut-off is given here; in the data, active means fluorescence above about 47; inactive means the rest. The sample as a whole holds a higher share of actives than the screen did.

Experiment: green autofluorescence of compounds with avidin beads – biophysical, 488/530 nm, flow cytometry, artefact control, profiling panel (AID 1775)
Conditions: compound fluorescence 488/530 nm, at 10 µM, hits give high values

**Q.** With CC(O)c1nc2ccccc2n1Cc1ccc([N+](=O)[O-])cc1 (centres undefined) as the compound, how does the fluorescence (KMESF) read?
**A.** 7 (inactive)

**Q.** With COc1cccc(-c2ccc(SCC(=O)N3CCN(c4ccccc4)CC3)nn2)c1 as the compound, how does the fluorescence (KMESF) read?
**A.** 8 (inactive)

**Q.** Which fluorescence (KMESF) does the source give for CN=C(c1ccccc1)c1c(C)cccc1C here?
**A.** 1 (inactive)

**Q.** For CC1CCc2c(c3ccccc3[nH]c2=O)O1 (centres undefined), which fluorescence (KMESF) is on record?
**A.** 57 (active)

**Q.** Which fluorescence (KMESF) does the source give for CN(C)/C(=N\OC(=O)c1ccccc1)c1nonc1N here?
**A.** 8 (inactive)

**Q.** For CC(C)/C=N/NC(=O)c1cc(Br)ccc1O, which fluorescence (KMESF) is on record?
**A.** 2 (inactive)

**Q.** Which fluorescence (KMESF) does the source give for O=C(NC(=S)Nc1ccc(S(=O)(=O)N2CCOCC2)cc1)c1ccccc1[N+](=O)[O-] here?
**A.** 10 (inactive)

**Q.** Which fluorescence (KMESF) does the source give for Oc1[nH]c2ccc(Br)cc2c1N=Nc1nn[nH]n1 here?
**A.** 4 (inactive)

**Q.** For COc1ccc(NC(=O)Cn2c(=O)n(Cc3ccco3)c(=O)c3ccccc32)cc1, which fluorescence (KMESF) is on record?
**A.** 36 (inactive)

**Q.** Which fluorescence (KMESF) does the source give for O=C(CN1CCN(c2ccc(Cl)cc2)CC1)N1CCCC1 here?
**A.** 13 (inactive)

**Q.** For Cc1cc(Cl)ccc1NC(=S)N1CCC(C(N)=O)(N2CCCCC2)CC1, which fluorescence (KMESF) is on record?
**A.** 10 (inactive)

**Q.** Which fluorescence (KMESF) does the source give for CCOC(=O)c1cc2c(=O)[nH]c(C(Cl)(Cl)Cl)nc2o1 here?
**A.** 5 (inactive)

**Q.** For CCOC(=O)N1CCN(c2cc(C)c([N+](=O)[O-])cc2F)CC1, which fluorescence (KMESF) is on record?
**A.** 7 (inactive)

**Q.** Which fluorescence (KMESF) does the source give for CC(=O)N(OCc1ccc(OC(C)C)c(Cl)c1)C(C)=O here?
**A.** 8 (inactive)

**Q.** For CCOc1ccc(-c2nnc(-c3ccco3)o2)cc1, which fluorescence (KMESF) is on record?
**A.** 8 (inactive)

**Q.** Which fluorescence (KMESF) does the source give for CCn1ccnc1CN1CCCC(C(=O)c2ccc3c4c(cccc24)CC3)C1 (centres undefined) here?
**A.** 8 (inactive)

**Q.** Which fluorescence (KMESF) does the source give for CCOC(=O)C(C)Sc1nnc(CSc2nc3nc(C)cc(C)n3n2)o1 (centres undefined) here?
**A.** 15 (inactive)

**Q.** For Cc1nc2c(-c3ccc(F)cc3)c(C)nn2c(C)c1CCC(=O)NCc1ccco1, which fluorescence (KMESF) is on record?
**A.** 6 (inactive)

**Q.** With O=C(NCc1cccs1)c1ccc(Br)o1 as the compound, how does the fluorescence (KMESF) read?
**A.** 12 (inactive)

**Q.** For C/C(=N/Nc1ccc(Cl)cc1)c1cnnc(-c2ccccc2)n1, which fluorescence (KMESF) is on record?
**A.** 21 (inactive)

**Q.** With CN1CCN(Cc2c(O)ccc3c2oc(=O)c2ccccc23)CC1 as the compound, how does the fluorescence (KMESF) read?
**A.** 22 (inactive)

**Q.** Which fluorescence (KMESF) does the source give for O=C(Cc1cccs1)Nc1cccc(-c2nc3ccccc3[nH]2)c1 here?
**A.** 14 (inactive)

**Q.** Which fluorescence (KMESF) does the source give for CC(=O)NCC(=O)N1CCCC(C(=O)c2ccc3c4c(cccc24)CC3)C1 (centres undefined) here?
**A.** 80 (active)

**Q.** With Brc1ccc(CSc2ccc(-c3ccco3)nn2)cc1 as the compound, how does the fluorescence (KMESF) read?
**A.** 13 (inactive)

**Q.** Which fluorescence (KMESF) does the source give for Cc1cc(NC(=O)CSc2nccn2-c2ccc([N+](=O)[O-])cc2)no1 here?
**A.** 25 (inactive)

**Q.** With CCOc1ccc2sc(NS(=O)(=O)c3ccc(N)cc3)nc2c1 as the compound, how does the fluorescence (KMESF) read?
**A.** 4 (inactive)

**Q.** Which fluorescence (KMESF) does the source give for N#CCSc1nn(-c2ccc(F)cc2)c(=S)s1 here?
**A.** 24 (inactive)

**Q.** With CSc1nc2nc(-c3cccc(C(F)(F)F)c3)ccn2n1 as the compound, how does the fluorescence (KMESF) read?
**A.** 28 (inactive)

**Q.** For COc1cccc(C(=O)Nc2ccc(N3CCCC3)cc2)c1, which fluorescence (KMESF) is on record?
**A.** 9 (inactive)

**Q.** Which fluorescence (KMESF) does the source give for COc1cc(OC)cc(-c2nc3nc(C)c(CCC(=O)NCc4ccco4)c(C)n3n2)c1 here?
**A.** 59 (active)

**Q.** For Cc1ccc(-c2cn(S(=O)(=O)c3cccc([N+](=O)[O-])c3)nc2N)cc1, which fluorescence (KMESF) is on record?
**A.** 2 (inactive)

**Q.** For Cn1c(CCC(=O)OCC(=O)NCc2ccccc2Cl)nc(=O)c2ccccc21, which fluorescence (KMESF) is on record?
**A.** 21 (inactive)

**Q.** With O=C(c1ccco1)N1CCN(c2cccc(Cl)c2)CC1 as the compound, how does the fluorescence (KMESF) read?
**A.** 13 (inactive)

**Q.** With CN(C)S(=O)(=O)Oc1ccccc1C(=O)Nc1ccccc1Cl as the compound, how does the fluorescence (KMESF) read?
**A.** 81 (active)

**Q.** With c1ccc2c(CSCc3nc4ccccc4[nH]3)cccc2c1 as the compound, how does the fluorescence (KMESF) read?
**A.** 9 (inactive)

**Q.** Which fluorescence (KMESF) does the source give for COc1ccc(-c2nnn(CC(=O)N(CCO)C(C(=O)NC3CCCC3)c3ccc(F)cc3)n2)cc1 (centres undefined) here?
**A.** 12 (inactive)

**Q.** Which fluorescence (KMESF) does the source give for Cc1ccccc1CS(=O)(=O)CC1(O)CCN(C(=O)c2cccc(C(F)(F)F)c2)CC1 here?
**A.** 88 (active)

**Q.** For COc1ccc(N2CC(C)Cn3c2nc2c3c(=O)n(Cc3ccccc3F)c(=O)n2C)c(OC)c1 (centres undefined), which fluorescence (KMESF) is on record?
**A.** 54 (active)

**Q.** For CSc1ccc(CN2C(=O)NC3(CCCCCC3)C2=O)cc1, which fluorescence (KMESF) is on record?
**A.** 50 (active)

**Q.** For Cc1c(CN2CCC(C)CC2)c(=O)n(-c2ccccc2)n1C, which fluorescence (KMESF) is on record?
**A.** 9 (inactive)

**Q.** For Cc1cc(=O)n2[nH]c(-c3sccc3-n3c(C)ccc3C)cc2n1, which fluorescence (KMESF) is on record?
**A.** 5 (inactive)

**Q.** For COc1ccc(CCNC(=O)C2CC3Cn4c(nc5cc(C)c(C)cc54)C3N2C)cc1 (centres undefined), which fluorescence (KMESF) is on record?
**A.** 8 (inactive)

**Q.** For Cc1ccc(OCC(=O)Nc2ccc(-c3nnc(-c4ccco4)o3)cc2)cc1, which fluorescence (KMESF) is on record?
**A.** 50 (active)

**Q.** For COc1ccc(S(=O)(=O)N2CCCCCC2)cc1C(=O)OCC(=O)Nc1cc(C)on1, which fluorescence (KMESF) is on record?
**A.** 11 (inactive)
